# Reference: PubChem BioAssay AID743130 (Broad Institute, 2013)
# A number with no mark means an inactive call.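 The calls were made as follows: active = fitted curve rises past 20% activation at a concentration no higher than the top valid tested dose; inactive = activity opposite to the expected signal increase, and the rest.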
# Assay: cell wall integrity pathway activation in yeast – S. cerevisiae reporter strain, C. neoformans project, dry powder, dose response (AID 743130)
# Conditions: S. cerevisiae Rlm1-lacZ reporter, luminescence, 4 h, stronger effect = higher value
smiles,measurement,setting,value
Cc1ccc(OCCn2c(=S)[nH]c3ccccc32)c(C(C)C)c1,maximal activation,at 0.135 µM,2.35%
same,maximal activation,at 0.26 µM,3.69%
